Measured values from PubChem BioAssay (Tox21).
The source made the active and inactive calls. Calls come from the whole dose curve.

Test: qHTS assay to identify small molecule agonists of the sonic hedgehog signaling (Shh) pathway (AID 1259368);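 note: NIH/3T3-derived 3T3Gli1-Luc cells carrying a stable Gli1-driven firefly luciferase reporter; nearly all actives have a fitted effect of over 15% in size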
Details: NIH/3T3 Gli1-Luc reporter, luciferase, 24 h; series mostly up to 92.4 µM; activity change: at the top concentration
Summary of the method: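 A Gli1 transcriptional response element controlled firefly luciferase in 3T3Gli1-Luc cells. Compounds and a positive control were added 4 hr after plating, and cells were incubated a further 24 hr at 37 C before luminescence detection.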
% is set by controls: 0 for no effect and ±100 for the full control effect.

| Compound | activity change | Potency |
| --- | --- | --- |
| Nc1nc2c(ncn2COCCO)c(=O)[nH]1 | -0.16% [at 42.5 µM, active compounds read high] (inactive) | – |
| CC(C)NC[C@@H](O)COc1ccc(CC(N)=O)cc1 | -0.582% [at 42.5 µM, active compounds read high] (inactive) | – |
| COC(C)=O | -0.0086% (inactive) | – |
| CCc1cccc(CC)c1NC(=O)CN(CC(=O)O)CC(=O)O | 0.0649% [at 42.5 µM, active compounds read high] (inactive) | – |
| CC(=O)Oc1cc2c(s1)CCN(C(C(=O)C1CC1)c1ccccc1F)C2 (stereo unspecified) | 0.985% [at 42.5 µM, active compounds read high] (inactive) | – |
| CCCCCCCCCCCCCCCC[N+](C)(C)CC | – | inactive |
| Cc1c(N)cccc1C(F)(F)F | 0.19% [at 42.5 µM, active compounds read high] (inactive) | – |
| Cc1c(C)c2c(c(C)c1OC(=O)c1cccnc1)CC[C@@](C)(CCC[C@H](C)CCC[C@H](C)CCCC(C)C)O2 | -1% [at 42.5 µM, active compounds read high] (inactive) | – |
| O=C(O)c1cc(=O)c2ccccc2o1 | -0.042% [at 42.5 µM, active compounds read high] (inactive) | – |
| CCN(CC)C(=O)c1cc(S(=O)(=O)Cc2ccccc2)c(N2CCC(c3ccccc3)CC2)cc1N(CC)CCN(C)C | -15.1% [at 42.5 µM, active compounds read high] (inactive) | – |
| CN1CCN2c3ccccc3Cc3ccccc3C2C1 (stereo unspecified) | 0.876% [at 42.5 µM, active compounds read high] (inactive) | – |
| Cc1c(F)c(N2CCNC(C)C2)cc2c1c(=O)c(C(=O)O)cn2C1CC1 (stereo unspecified) | -0.723% [at 42.5 µM, active compounds read high] (inactive) | – |
| O=C(O)c1cc(-c2ccc(F)cc2F)ccc1O | 0.0115% [at 42.5 µM, active compounds read high] (inactive) | – |
| CC[N+](CC)(CC)CCOc1ccc(/C=C/c2ccccc2)cc1 | -1.73% [at 42.5 µM, active compounds read high] (inactive) | – |
| O=c1[nH]c(=O)n([C@H]2C[C@H](O)[C@@H](CO)O2)cc1F | -0.71% [at 42.5 µM, active compounds read high] (inactive) | – |
| Cc1cccc(C(=O)O)c1O | -0.485% [at 42.5 µM, active compounds read high] (inactive) | – |
| CCCCCCCCCCC[C@@H](C[C@@H]1OC(=O)[C@H]1CCCCCC)OC(=O)[C@H](CC(C)C)NC=O | -0.0623% [at 42.5 µM, active compounds read high] (inactive) | – |
| Cc1cc(=O)oc2cc(O)cc(O)c12 | -12.9% (inactive) | – |
| CCCCCCCC/C=C\CCCCCCCCN | 0.0821% [at 42.5 µM, active compounds read high] (inactive) | – |
| Cc1cc(C(C)(C)C)cc(C)c1CC1=NCCN1 | 0.243% [at 42.5 µM, active compounds read high] (inactive) | – |
| C#CC1(O)CC[C@H]2[C@@H]3CCC4=CCCC[C@@H]4[C@H]3CC[C@@]21C (stereo partly specified) | – | inactive |
